# From PubChem BioAssay (EPA / NIEHS)
# Records with an inconclusive call do not appear. Where a structure was tested more than once in an assay, its records may differ in their call. Activity calls are given as the source filed them. Rule for the calls: active = hit-call score of the fitted dose curve at least 0.9, where 1 is the maximum; inconclusive = response in the unintended direction; inactive = score below 0.9.
# Tested on: not listed separately
# Assay: ATG_XTT_Cytotoxicity_XSP2: Cytotoxicity Assessment in the Attagene TRANS-FACTORIAL Multi-Species (XSP2) HepG2 Assay (AID 2283837)
# Method: ATG_XSP2_XTT_Cytotoxicity_multi-species is a cell-based, single-readout assay that uses HepG2, a human liver cell line, with measurements taken at 24 hours after chemical dosing in a 24-well plate.ATG_XTT_Cytotoxicity_XSP2 is an assay component measured from the ATG_XSP2_XTT_Cytotoxicity_multi-species assay. It is designed to make measurements of cell number, a form of viability reporter, as detected with fluorescence intensity signals by XTT cytotoxicity assay technology.Data from the assay component ATG_XTT_Cytotoxicity_XSP2 was analyzed into 1 assay endpoint. This assay endpoint, ATG_XTT_Cytotoxicity_XSP2, was analyzed in the positive analysis fitting direction relative to DMSO as the negative control and baseline of activity. Using a type of viability reporter, loss-of-signal activity can be used to understand changes in the viability. Furthermore, this assay endpoint can be referred to as a primary readout, because the performed assay has only produced 1 assay endpoint. To generalize the intended target to other relatable targets, this assay endpoint is annotated to the cell cycle intended target family, where the subfamily is cytotoxicity.
# Human liver HepG2 cells are transiently transfected with multiple reporter transcription units (MRTUs) in 6-well plates using FuGene 6 reagent (Roche; 3 ml FuGene/1 mg DNA). The MRTU constructs are regulated by a cis-regulating element (promoter). […] A major difference between the CIS and TRANS system is that in CIS activities of endogenous TFs are measured, whereas the TRANS assay evaluates changes in activities of exogenous, chimeric NR-Gal4 proteins. […] At the end of 24 hour incubation, total RNA was isolated using TriZol reagent (Invitrogen). The isolated RNA is then reverse-transcribed using oligo(dT) primer and Mo-MLV reverse transcriptase (Invitrogen) with DNAse I (Ambion) treatment for 30 min. The one-tenth of the produced cDNA was amplified by PCR using Taq DNA polymerase (Invitrogen) and two reporter sequence-specific primers. The PCR products were fluorescently labeled by primer extension with 6-arboxyfluorescein (6-FAM) 5'-labeled reporter sequence-specific primer (2 min at 95 C, 20 s at 68 C and 10 min at 72 C) and these products were digested with 5U of HpaI (New England Biolabs) for 2h at 37 C. The fragments were purified using Qiaquick PCR columns (Qiagen), analyzed on an ABI 3130xL genetic analyzer (Applied Biosystems) with peak positions identified by using a set of X-rhodamine (ROX)-labeled MapMarker1000 molecular weight standards (BioVentures). The raw capillary electrophoresis data was processed using Attagraph software (Attagene).
SMILES,AC50,outcome
Clc1ccc(C(c2ccccc2Cl)C(Cl)Cl)cc1 (centres undefined),100 µM (active),
Oc1ccc2cc(SSc3ccc4cc(O)ccc4c3)ccc2c1,,inactive
OCc1cccc(Oc2ccccc2)c1,,inactive
O=c1c(O)c(-c2ccc(O)cc2)oc2cc(O)cc(O)c12,,inactive
Cc1cc(=O)oc2cc(N(C)C)ccc12,,inactive

# Molecular target: human Thyroid hormone Receptor alpha (TRa), THRA (gene 7067) (UniProt P10827)
# Sequence (P10827 whole entry, looked up): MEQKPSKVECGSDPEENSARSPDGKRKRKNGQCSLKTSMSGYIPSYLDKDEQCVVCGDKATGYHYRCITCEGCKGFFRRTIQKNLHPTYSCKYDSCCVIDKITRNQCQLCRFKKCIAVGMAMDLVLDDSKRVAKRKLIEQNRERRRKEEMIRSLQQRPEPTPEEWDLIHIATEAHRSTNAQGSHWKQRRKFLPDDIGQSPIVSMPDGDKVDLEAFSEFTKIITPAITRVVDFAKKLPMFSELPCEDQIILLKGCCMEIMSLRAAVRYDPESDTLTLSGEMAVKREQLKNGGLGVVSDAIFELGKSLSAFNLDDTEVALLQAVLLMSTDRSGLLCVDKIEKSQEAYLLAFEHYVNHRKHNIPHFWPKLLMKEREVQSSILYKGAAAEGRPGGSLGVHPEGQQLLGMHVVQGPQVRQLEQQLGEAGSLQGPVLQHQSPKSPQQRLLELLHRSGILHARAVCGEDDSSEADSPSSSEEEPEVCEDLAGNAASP
# Assay: ATG_hTRa_XSP2: Attagene TRANS-FACTORIAL Multi-Species (XSP2) HepG2 Assay for human Thyroid hormone Receptor alpha (TRa) (AID 2283838)
# Outline: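 Reporter transcripts were read by RT-PCR with fluorescent primer extension, HpaI digestion and capillary electrophoresis. These came from HepG2 cells carrying multiplexed TRa-Gal4 TRANS constructs, harvested 24 hours after dosing. The medium also held 6-alpha-fluorotestosterone (3 nM) and norgestrel (1.5 nM), and increases were fitted against DMSO.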
SMILES,outcome,AC50
Clc1ccc(C(c2ccccc2Cl)C(Cl)Cl)cc1 (centres undefined),inactive,
Oc1ccc2cc(SSc3ccc4cc(O)ccc4c3)ccc2c1,inactive,132 µM (active)
OCc1cccc(Oc2ccccc2)c1,inactive,
O=c1c(O)c(-c2ccc(O)cc2)oc2cc(O)cc(O)c12,inactive,
BrCc1cccc(Oc2ccccc2)c1,inactive,
Cc1cc(=O)oc2cc(N(C)C)ccc12,inactive,

# Molecular target: frog Thyroid hormone Receptor alpha (TRa), thra-a (gene 397942) (UniProt P15204)
# Sequence (P15204 whole entry, looked up): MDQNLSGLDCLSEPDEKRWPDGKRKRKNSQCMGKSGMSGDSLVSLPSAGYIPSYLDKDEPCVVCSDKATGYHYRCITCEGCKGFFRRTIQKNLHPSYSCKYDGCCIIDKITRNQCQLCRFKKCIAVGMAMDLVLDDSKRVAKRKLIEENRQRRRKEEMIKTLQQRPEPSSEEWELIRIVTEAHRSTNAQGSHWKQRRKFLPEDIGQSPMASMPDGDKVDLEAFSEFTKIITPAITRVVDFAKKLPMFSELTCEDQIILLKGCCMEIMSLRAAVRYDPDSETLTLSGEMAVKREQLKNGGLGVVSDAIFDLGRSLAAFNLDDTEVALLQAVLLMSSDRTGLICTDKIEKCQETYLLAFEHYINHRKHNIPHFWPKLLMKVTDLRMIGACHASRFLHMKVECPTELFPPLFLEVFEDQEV
# Assay: ATG_frTRa_XSP2: Attagene TRANS-FACTORIAL Multi-Species (XSP2) HepG2 Assay for frog Thyroid hormone Receptor alpha (TRa) (AID 2283839);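 for AC50: AC50 reflects induction of frog TRa-driven reporter mRNA above DMSO baseline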
# Outline: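 Chimeric frog TRα-GAL4 activity in human liver cells measures reporter transcript induction 24 h post-dose. Detection uses RT-PCR, HpaI-digested labelled products and fluorescence capillary electrophoresis; DMSO serves as negative control.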
SMILES,outcome,AC50
Clc1ccc(C(c2ccccc2Cl)C(Cl)Cl)cc1 (centres undefined),inactive,
Oc1ccc2cc(SSc3ccc4cc(O)ccc4c3)ccc2c1,inactive,160 µM (active)
OCc1cccc(Oc2ccccc2)c1,inactive,
O=c1c(O)c(-c2ccc(O)cc2)oc2cc(O)cc(O)c12,inactive,
BrCc1cccc(Oc2ccccc2)c1,inactive,
Cc1cc(=O)oc2cc(N(C)C)ccc12,inactive,
CCCCC(CC)COC(=O)c1ccc(O)cc1 (centres undefined),inactive,

# Molecular target: human Thyroid hormone Receptor beta (TRb), THRB (gene 7068) (UniProt P10828)
# Sequence (P10828 whole entry, looked up): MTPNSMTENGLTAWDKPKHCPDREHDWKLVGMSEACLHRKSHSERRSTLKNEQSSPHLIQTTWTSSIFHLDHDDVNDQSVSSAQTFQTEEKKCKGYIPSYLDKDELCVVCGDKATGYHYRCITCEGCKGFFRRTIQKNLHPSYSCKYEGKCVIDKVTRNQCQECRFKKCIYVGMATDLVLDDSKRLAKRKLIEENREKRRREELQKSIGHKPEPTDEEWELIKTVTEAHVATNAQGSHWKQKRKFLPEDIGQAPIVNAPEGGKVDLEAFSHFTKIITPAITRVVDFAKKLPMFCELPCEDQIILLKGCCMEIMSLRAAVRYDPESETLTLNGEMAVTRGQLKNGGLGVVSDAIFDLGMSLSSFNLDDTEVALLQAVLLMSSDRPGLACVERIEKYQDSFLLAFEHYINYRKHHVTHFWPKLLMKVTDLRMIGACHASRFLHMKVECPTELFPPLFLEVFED
# Assay: ATG_hTRb_XSP2: Attagene TRANS-FACTORIAL Multi-Species (XSP2) HepG2 Assay for human Thyroid hormone Receptor beta (TRb) (AID 2283840);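 note: actives raise reporter mRNA so potency reflects agonist-like gain of signal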
# Outline: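 Gain-of-signal reporter transcription, referenced to DMSO, was measured in transiently transfected HepG2 after 24 h exposure; labeled RT-PCR products were resolved by capillary electrophoresis. Assay medium included 3 nM 6-alpha-fluorotestosterone and 1.5 nM norgestrel.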
SMILES,outcome,AC50
Clc1ccc(C(c2ccccc2Cl)C(Cl)Cl)cc1 (centres undefined),inactive,
Oc1ccc2cc(SSc3ccc4cc(O)ccc4c3)ccc2c1,inactive,100 µM (active)
OCc1cccc(Oc2ccccc2)c1,inactive,
O=c1c(O)c(-c2ccc(O)cc2)oc2cc(O)cc(O)c12,inactive,
BrCc1cccc(Oc2ccccc2)c1,inactive,
Cc1cc(=O)oc2cc(N(C)C)ccc12,inactive,
CCCCC(CC)COC(=O)c1ccc(O)cc1 (centres undefined),inactive,

# Tested on: Sodium/Iodide Symporter (NIS), SLC5A5 (gene 6528)
# Assay: CPHEA_Stoker_NIS_Inhibition_RAIU: CPHEA's Radioactive Iodide Uptake (RAIU) Assay for Sodium/Iodide Symporter (NIS) Inhibition, Stoker and Laws Labs (AID 2283841)
# Outline: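 Iodide uptake through human NIS is measured in an engineered HEK293T line. Cells take up 125I (329pM final) for 2 hours at room temperature alongside chemicals at 0.001–100uM. Retained radioactivity is counted, and the signal is expressed against DMSO controls.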
SMILES,outcome,AC50
CCCCCCCCC=CCCCCCCCC1=NCCN1CCO,inactive,
Clc1ccc(C(c2ccccc2Cl)C(Cl)Cl)cc1 (centres undefined),inactive,
CCCCCCCCc1ccc(S(=O)(=O)O)cc1,inactive,
O=C(CC(=O)c1ccccc1)c1ccccc1,inactive,
CCOC(=O)[C@@H](C)Oc1ccc(Oc2nc3ccc(Cl)cc3o2)cc1,inactive,
c1ccc(Oc2ccccc2)cc1,inactive,
O=[N+]([O-])c1ccc(O)cc1C(F)(F)F,inactive,
CCCCCCC(=O)c1ccccc1,inactive,
OC[C@H]1O[C@@H]2O[C@H]3[C@H](O)[C@@H](O)[C@@H](O[C@H]4[C@H](O)[C@@H](O)[C@@H](O[C@H]5[C@H](O)[C@@H](O)[C@@H](O[C@H]6[C@H](O)[C@@H](O)[C@@H](O[C@H]7[C@H](O)[C@@H](O)[C@@H](O[C@H]8[C@H](O)[C@@H](O)[C@@H](O[C@H]9[C@H](O)[C@@H](O)[C@@H](O[C@H]1[C@H](O)[C@H]2O)O[C@@H]9CO)O[C@@H]8CO)O[C@@H]7CO)O[C@@H]6CO)O[C@@H]5CO)O[C@@H]4CO)O[C@@H]3CO,inactive,
C=C1CC[C@H](O)C/C1=C/C=C1\CCC[C@]2(C)[C@@H]([C@H](C)/C=C/[C@H](C)C(C)C)CC[C@@H]12,inactive,
[O-]n1ccccc1=S.[O-]n1ccccc1=S.[Zn+2],,18.1 µM (active)
OCC#CCO,inactive,
CCCCCCCCCCCCN1CCCCCC1=O,inactive,
Cc1ccc(S(=O)(=O)Oc2ccc(N=Nc3ccc(-c4ccc(N=Nc5c(O)ccc6cc(S(=O)(=O)O)cc(S(=O)(=O)O)c56)c(C)c4)cc3C)cc2)cc1,inactive,
O=c1c(O)c(-c2ccc(O)cc2)oc2cc(O)cc(O)c12,inactive,
CC(CN=Cc1ccccc1O)N=Cc1ccccc1O (centres undefined),inactive,
C[C@H]1O[C@@H](O[C@H]2[C@@H](O)C[C@H](O[C@H]3[C@@H](O)C[C@H](O[C@H]4CC[C@@]5(C)[C@H](CC[C@@H]6[C@@H]5C[C@@H](O)[C@]5(C)[C@@H](C7=CC(=O)OC7)CC[C@]65O)C4)O[C@@H]3C)O[C@@H]2C)C[C@H](O)[C@@H]1O,,1.12 µM (active)
COc1ccc(N=Nc2cc(C)c(N=Nc3ccc(S(=O)(=O)O)cc3)cc2OC)cc1,inactive,
CCCCCCCCCCCCCCN(CCO)CCO,inactive,
CCCCCCCCSCCO,inactive,
O=C(c1ccccc1)C(O)c1ccccc1 (centres undefined),inactive,
CCOc1ccc(N=Nc2ccc(C=Cc3ccc(N=Nc4ccc(OCC)cc4)cc3S(=O)(=O)O)c(S(=O)(=O)O)c2)cc1,inactive,
CCc1cc(Cc2cc(CC)cc(C(C)(C)C)c2O)c(O)c(C(C)(C)C)c1,inactive,
BrCc1cccc(Oc2ccccc2)c1,inactive,
CCCCC(CC)COC(=O)c1ccc(O)cc1 (centres undefined),,10.4 µM (active)
CCc1cc(C(C)(C)C)c(O)c(C(C)(C)C)c1,inactive,
CCCCCC(C=O)=Cc1ccccc1,inactive,
C=C(C)C(=O)OCCOC1CC2CC1C1C=CCC21 (centres undefined),inactive,

# Tested on: not listed separately
# Assay: CPHEA_Stoker_NIS_Cytotoxicity: Cytotoxicity Assessment for CPHEA's Radioactive Iodide Uptake (RAIU) Assay for Sodium/Iodide Symporter (NIS) Inhibition, Stoker and Laws Labs (AID 2283897);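 for AC50: active means loss of ATP signal versus DMSO meaning cytotoxicity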
# Outline: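 ATP luminescence (Cell Titer Glo) measured viability, with loss of signal normalized to DMSO controls. Cells: hNIS-HEK293T-EPA, seeded 40 hours prior. Dosing: 0.001–100uM, 2 hours, room temperature, uptake buffer pH 7.4.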
SMILES,outcome,AC50
CCCCCCCCC=CCCCCCCCC1=NCCN1CCO,inactive,
Clc1ccc(C(c2ccccc2Cl)C(Cl)Cl)cc1 (centres undefined),inactive,
CCCCCCCCc1ccc(S(=O)(=O)O)cc1,inactive,
O=C(CC(=O)c1ccccc1)c1ccccc1,inactive,
CCOC(=O)[C@@H](C)Oc1ccc(Oc2nc3ccc(Cl)cc3o2)cc1,inactive,
c1ccc(Oc2ccccc2)cc1,inactive,
O=[N+]([O-])c1ccc(O)cc1C(F)(F)F,inactive,
CCCCCCC(=O)c1ccccc1,inactive,
OC[C@H]1O[C@@H]2O[C@H]3[C@H](O)[C@@H](O)[C@@H](O[C@H]4[C@H](O)[C@@H](O)[C@@H](O[C@H]5[C@H](O)[C@@H](O)[C@@H](O[C@H]6[C@H](O)[C@@H](O)[C@@H](O[C@H]7[C@H](O)[C@@H](O)[C@@H](O[C@H]8[C@H](O)[C@@H](O)[C@@H](O[C@H]9[C@H](O)[C@@H](O)[C@@H](O[C@H]1[C@H](O)[C@H]2O)O[C@@H]9CO)O[C@@H]8CO)O[C@@H]7CO)O[C@@H]6CO)O[C@@H]5CO)O[C@@H]4CO)O[C@@H]3CO,inactive,
C=C1CC[C@H](O)C/C1=C/C=C1\CCC[C@]2(C)[C@@H]([C@H](C)/C=C/[C@H](C)C(C)C)CC[C@@H]12,inactive,
[O-]n1ccccc1=S.[O-]n1ccccc1=S.[Zn+2],inactive,
OCC#CCO,inactive,
CCCCCCCCCCCCN1CCCCCC1=O,inactive,
Cc1ccc(S(=O)(=O)Oc2ccc(N=Nc3ccc(-c4ccc(N=Nc5c(O)ccc6cc(S(=O)(=O)O)cc(S(=O)(=O)O)c56)c(C)c4)cc3C)cc2)cc1,,13 µM (active)
O=CCc1ccccc1,inactive,
O=c1c(O)c(-c2ccc(O)cc2)oc2cc(O)cc(O)c12,inactive,
CC(CN=Cc1ccccc1O)N=Cc1ccccc1O (centres undefined),inactive,
C[C@H]1O[C@@H](O[C@H]2[C@@H](O)C[C@H](O[C@H]3[C@@H](O)C[C@H](O[C@H]4CC[C@@]5(C)[C@H](CC[C@@H]6[C@@H]5C[C@@H](O)[C@]5(C)[C@@H](C7=CC(=O)OC7)CC[C@]65O)C4)O[C@@H]3C)O[C@@H]2C)C[C@H](O)[C@@H]1O,inactive,
COc1ccc(N=Nc2cc(C)c(N=Nc3ccc(S(=O)(=O)O)cc3)cc2OC)cc1,inactive,
CCCCCCCCCCCCCCN(CCO)CCO,inactive,
CCCCCCCCSCCO,inactive,
O=C(c1ccccc1)C(O)c1ccccc1 (centres undefined),inactive,
CCOc1ccc(N=Nc2ccc(C=Cc3ccc(N=Nc4ccc(OCC)cc4)cc3S(=O)(=O)O)c(S(=O)(=O)O)c2)cc1,inactive,
BrCc1cccc(Oc2ccccc2)c1,inactive,
CCCCC(CC)COC(=O)c1ccc(O)cc1 (centres undefined),,83.9 µM (active)
CCc1cc(C(C)(C)C)c(O)c(C(C)(C)C)c1,inactive,
CCCCCC(C=O)=Cc1ccccc1,inactive,
C=C(C)C(=O)OCCOC1CC2CC1C1C=CCC21 (centres undefined),inactive,
